Test results from PubChem BioAssay (Tox21).
“And” between values parts separate entries of the source, which are not always exact repeats. Equal values may be shown once. Some compounds were tested as several samples or in several runs, with calls that do not always agree. The source made the active and inactive calls. Where a call stands in place of a potency, no number is given. Unless noted, calls follow the shape of the dose curve; as a rule, active = well fitted curve in the direction sought with a large enough effect in the repeat runs; inconclusive = weak or mixed curves; inactive = no such curve, though single readings can be large; an effect the other way counts as inactive or inconclusive.

How the values were obtained:
[1] = qHTS assay for small molecule agonists of the p53 signaling pathway (AID 651631; calls by dose curve; also: nearly all actives have a fitted effect of over 15% in size; also: potency is read from the fitted curve at half-maximal effect)
Outline: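 We treat p53RE-bla HCT-116 cells with compounds for 16 h at 37 °C, add LiveBLAzer B/G FRET substrate for 2 h at room temperature, and measure fluorescence intensity.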

[2] = qHTS assay for small molecules that induce genotoxicity in human embryonic kidney cells expressing luciferase-tagged ATAD5 (AID 651632); also: nearly all actives have a fitted effect of over 15% in size
Outline: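 HEK293T cells carrying a luciferase reporter tagged to ATAD5 were exposed to compound or DMSO vehicle for 16 hr at 37C, 5% CO2. Amplite was added, and after 30 min at room temperature luciferase activity was read as a marker of ATAD5 induction.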

[3] = qHTS assay for small molecule agonists of the p53 signaling pathway - cell viability (AID 651633; calls by dose curve; also: nearly all actives have a fitted effect of over 30% in size; also: potency is read from the fitted curve at half-maximal effect)
Outline: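 Viability counter-read: CellTiter-Glo luminescence (30 min, room temperature) in the same p53RE-bla plates. These plates had been exposed to compounds for 16 h at 37 C.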

[4] = qHTS assay for small molecules that induce genotoxicity in human embryonic kidney cells expressing luciferase-tagged ATAD5 - cell viability (AID 651634; calls by dose curve; also: nearly all actives have a fitted effect of over 25% in size; also: potency is read from the fitted curve at half-maximal effect)
Outline: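 HEK293T cells expressing luciferase-tagged ATAD5 were exposed to compound or DMSO for 15.5 hr at 37C, 5% CO2. Viability was then read as live-cell protease activity by CellTiter-Fluor fluorescence after 30 min at 37C.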

[5] = qHTS assay for small molecule disruptors of the mitochondrial membrane potential - cell viability (AID 720634; calls by dose curve; also: nearly all actives have a fitted effect of over 20% in size; also: potency is read from the fitted curve at half-maximal effect)
Outline: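 HepG2 cells seeded overnight at 37 C, then exposed to compound or DMSO for 1 hr at 37 C, 5% CO2. m-MPI dye added, then CellTiter-Glo for 30 min at room temperature; viability read as ATP luminescence.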

[6] = qHTS assay to test for compound auto fluorescence at 590 nm (red) in HepG2 cells (AID 720674)
Outline: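 1 hr compound incubation on HepG2 cells, 37 C, 5% CO2; plate read ex 540 nm / em 590 nm; intensities reported as Rose Bengal sodium equivalents.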

[7] = qHTS assay to test for compound auto fluorescence at 535 nm (green) in HepG2 cells (AID 720675)
[8] = qHTS assay to test for compound auto fluorescence at 460 nm (blue) in HEK293 cells (AID 720678)
Outline: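 After cell attachment (4-5 hr, 37C), compounds were pinned onto HEK293 monolayers in 10% dialyzed FBS medium. The blue channel (405/460 nm) was read following overnight culture. Equivalency was calculated against triamterene.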

[9] = qHTS assay to test for compound auto fluorescence at 590 nm (red) in HEK293 cells (AID 720679)
Outline: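 Plates of HEK293 cells (10% dialyzed FBS) are treated with 23 nL compound or DMSO vehicle after a 4-5 hr attachment period, incubated overnight at 37C, and read for red fluorescence at 540/590nm.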

[10] = qHTS assay to test for compound auto fluorescence at 535 nm (green) in HEK293 cells (AID 720680)
[11] = qHTS assay to test for compound auto fluorescence at 460 nm (blue) in HEK293 cell free culture (AID 720681)
Outline: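 Blue fluorescence (Ex 405/Em 460 nm, triamterene-equivalent) was read immediately after pin transfer of compound or DMSO into medium (DMEM, 10% FBS) without cells.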

[12] = qHTS assay to test for compound auto fluorescence at 535 nm (green) in HEK293 cell free culture (AID 720682)
Outline: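 Green-channel intensity (Ex/Em 485/535 nm) was recorded from compound-treated wells containing only DMEM with 10% FBS. Fluorescein provided the equivalency standard.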

[13] = qHTS assay to test for compound auto fluorescence at 590 nm (red) in HEK293 cell free culture (AID 720683)
Outline: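 Red-channel autofluorescence of compounds in culture medium (DMEM, 10% FBS), no cells, measured at 540/590 nm. Rose Bengal sodium is the reference fluorophore for equivalence.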

[14] = qHTS assay to test for compound auto fluorescence at 460 nm (blue) in HepG2 cell free culture (AID 720685)
Outline: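 Compound (23 nL) or DMSO pinned into cell-free MEM with 10% FBS; blue fluorescence read at 405/460 nm excitation/emission, expressed as auto-fluorescence equivalency to triamterene.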

[15] = qHTS assay to test for compound auto fluorescence at 535 nm (green) in HepG2 cell free culture (AID 720686)
[16] = molecular target: Glucocorticoid receptor (Homo sapiens) (UniProt P04150); experiment: qHTS assay to identify small molecule agonists of the glucocorticoid receptor (GR) signaling pathway (AID 720691; active = well fitted activation curve with a large enough effect in the signal ratio in the repeat runs, not every such curve was filed as active; inconclusive = weak or mixed curves, or effect the other way; inactive = no such curve, though single readings can be large or run the other way; the % refers to the signal ratio; also: potency is read from the fitted curve at half-maximal effect); details: GR-bla HeLa, beta-lactamase reporter ratio, 18 h; activation: at 62.4 µM (top of the series) unless noted
Sequence of Glucocorticoid receptor (Homo sapiens) (P04150 whole entry, looked up): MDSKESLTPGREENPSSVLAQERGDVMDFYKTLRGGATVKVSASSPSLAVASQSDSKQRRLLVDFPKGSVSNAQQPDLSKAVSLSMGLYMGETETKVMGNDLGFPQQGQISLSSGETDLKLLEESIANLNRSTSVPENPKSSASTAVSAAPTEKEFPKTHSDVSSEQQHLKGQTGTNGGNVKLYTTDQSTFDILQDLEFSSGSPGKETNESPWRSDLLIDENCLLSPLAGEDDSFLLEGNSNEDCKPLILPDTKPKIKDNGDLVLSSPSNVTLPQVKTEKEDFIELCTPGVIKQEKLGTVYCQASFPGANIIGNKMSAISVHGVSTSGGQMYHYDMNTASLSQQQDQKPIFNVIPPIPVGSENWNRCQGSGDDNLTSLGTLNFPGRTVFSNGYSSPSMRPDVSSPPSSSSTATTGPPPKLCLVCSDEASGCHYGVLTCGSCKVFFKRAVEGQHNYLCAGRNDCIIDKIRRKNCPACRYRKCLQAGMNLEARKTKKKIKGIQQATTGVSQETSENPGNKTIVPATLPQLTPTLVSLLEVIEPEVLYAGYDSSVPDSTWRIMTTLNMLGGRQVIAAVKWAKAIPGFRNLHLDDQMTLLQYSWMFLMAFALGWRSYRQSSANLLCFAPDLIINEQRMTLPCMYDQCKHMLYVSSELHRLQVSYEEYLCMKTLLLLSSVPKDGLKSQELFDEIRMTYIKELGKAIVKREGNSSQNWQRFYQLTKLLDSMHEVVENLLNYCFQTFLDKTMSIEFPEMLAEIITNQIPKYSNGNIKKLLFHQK
Outline: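 GR-bla HeLa cells (beta-lactamase reporter under glucocorticoid response element) were plated 4 h at 37 C/5% CO2, given compounds in DMSO, and incubated 18 h at 37 C. LiveBLAzer B/G FRET substrate was added for 2 h at room temperature, then fluorescence intensity read.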

[17] = qHTS assay for small molecule disruptors of the mitochondrial membrane potential (AID 720635); also: potency is read from the fitted curve at half-maximal effect
Outline: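 Mitochondrial membrane potential tracked with Mito-MPS dye, red aggregates (ex 540/em 590 nm) against green monomers (ex 490/em 535 nm). Compound treatment 1 hr at 37C, dye 30 min in HepG2.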

[18] = qHTS assay to test for compound auto fluorescence at 590 nm (red) in HepG2 cell free culture (AID 720684)
Outline: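 Steps: dispense MEM/10% FBS medium, no cells; pin compound or DMSO vehicle; read red channel, Ex/Em 540/590 nm. Output given as Rose Bengal sodium equivalents.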

[19] = qHTS assay to test for compound auto fluorescence at 460 nm (blue) in HepG2 cells (AID 720687)
Outline: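 Blue-channel autofluorescence (Ex/Em 405/460 nm, triamterene-equivalent) was measured after 1 hr compound exposure at 37 C, 5% CO2. Cells were HepG2, plated overnight at 37 C in MEM plus 10% FBS.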

[20] = molecular target: Glucocorticoid receptor (Homo sapiens) (UniProt P04150); experiment: qHTS assay to identify small molecule antagonists of the glucocorticoid receptor (GR) signaling pathway (AID 720692; active = well fitted inhibition curve with a large enough effect in the signal ratio in the repeat runs, not every such curve was filed as active; inconclusive = weak or mixed curves, or effect the other way; inactive = no such curve, though single readings can be large or run the other way; the % refers to the signal ratio)
Outline: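 GR-bla HeLa cells (beta-lactamase reporter under glucocorticoid response element) were pre-plated 4 h at 37 C, treated with compounds plus 5 nM dexamethasone (final) for 18 h, then read by LiveBLAzer B/G FRET fluorescence after 2 h.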

Compound | Potency [1] | Potency [2] | Potency [3] | Potency [4] | Potency [5] | outcome [6] | outcome [7] | Potency [8] | outcome [9] | outcome [10] | Potency [11] | outcome [12] | outcome [13] | Potency [14] | outcome [15] | Potency [16] | Potency [17] | outcome [18] | outcome [19] | Potency [20]
C[C@@H](O)[C@H]1C(=O)N2C(C(=O)O)=C(S[C@@H]3CN[C@H](C(=O)N(C)C)C3)[C@H](C)[C@H]12 | inactive | inactive | inactive | inactive | inactive | inactive | inactive | inactive | inactive | inactive | inactive | inactive | inactive | inactive | inactive | inactive | – | – | – | –
CCCCC(CC)C(=O)OCCOCCOCCOC(=O)C(CC)CCCC (centres undefined) | inactive | inactive | inactive | inactive | inactive | – | – | – | inactive | inactive | inactive | inactive | inactive | inactive | inactive | – | inactive and 15.4 µM (active) | inactive | inactive | inactive
O=[N+]([O-])c1cccc(Cl)c1 | inactive | inactive | inactive | inactive | inactive | – | inactive | – | inactive | inactive | inactive | inactive | inactive | inactive | – | – | inactive | inactive | inactive | –
CC1(C)O[C@@H]2C[C@H]3[C@@H]4C[C@H](F)C5=CC(=O)CC[C@]5(C)[C@H]4[C@@H](O)C[C@]3(C)[C@]2(C(=O)CO)O1 | inactive | inactive | inactive | inactive | inactive | inactive | inactive | – | inactive | inactive | inactive | inactive | inactive | inactive | inactive | 18.2 nM [inconclusive] (active) and 3.9 nM (active) | inactive | – | inactive | –
CN(C)c1ccc(C(=N)c2ccc(N(C)C)cc2)cc1 | 4.28 µM (active) and 5.88 µM (active) | inactive | inactive | 48 µM (active) and 46.7 µM (active) | inactive | – | inactive | inactive | inactive | inactive | – | inactive | inactive | inactive | inactive | inactive | 27 µM (active) and 46.7 µM (active) | inactive | – | –
COCC(=O)O | inactive | inactive | inactive | inactive | inactive | inactive | inactive | inactive | inactive | inactive | inactive | inactive | inactive | inactive | inactive | inactive | – | – | inactive | inactive
NS(=O)(=O)c1cc2c(cc1Cl)NC=NS2(=O)=O | inactive | inactive | inactive | inactive | inactive | inactive | – | inactive | inactive | inactive | inactive | inactive | inactive | inactive | – | – | inactive | inactive | inactive | –
C=CC(=O)OCCCCCCCC(C)C | inactive | inactive | inactive | inactive | inactive | inactive | inactive | inactive | inactive | inactive | inactive | – | inactive | inactive | – | – | inactive | – | inactive | –
Cc1cc(O)c2c(c1)C(=O)c1cc(O)cc(O)c1C2=O | 10.6 µM (active) | inactive | inactive and 61.1 µM (active) | 23.8 µM (active) and 54.5 µM (active) | 15 µM (active) | inactive | inactive | inactive | inactive | inactive | inactive | inactive | inactive | inactive | inactive | inactive | 1.68 µM (active) and 545 nM (active) | – | – | –
CCCCOCCO | inactive | inactive | inactive | inactive | inactive | inactive | – | inactive | inactive | inactive | inactive | inactive | inactive | inactive | inactive | inactive | inactive | inactive | – | inactive
